The record followed here is the supplement of paper PMC4022240.

± gives the standard deviation.

Test in all cases: peptide microarray binding signal (635 nm), min-max normalized on array (fraction of array maximum); higher = stronger binding
Conditions in all cases: peptide region: H3 112-124

The target of assay [1] is T1, HaloTag-ATRX ADD domain (163-292).
T1 chain: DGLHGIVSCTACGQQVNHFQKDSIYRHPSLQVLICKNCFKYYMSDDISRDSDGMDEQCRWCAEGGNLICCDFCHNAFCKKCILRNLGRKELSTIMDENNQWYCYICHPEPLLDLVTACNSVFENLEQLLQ
Put shortly: (§1)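 Arrays carried histone 13-mer peptide–cellulose conjugates printed in triplicate on nitrocellulose alongside a Cy3 tracer. After overnight blocking at 4°C, they were incubated for 1 h at 4°C with biotin-labelled HaloTag reader fusions (10 nM to 1 μM) plus streptavidin-Alexa Fluor 647, or with rabbit histone antibodies (1:10,000 to 1:2,000) plus anti-rabbit Alexa 647. Scanning on an Axon GenePix 4000B used 635 nm for signal and 532 nm for misprints. The binding signal reported is each triplicate's mean spot intensity after per-library min-max scaling.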

Assay [2] addresses HaloTag-ING2 PHD (mouse Ing2 200-280). Put shortly:
as §1

For assay [3], the target named is anti-H3K4me3 antibody ab8580. Put shortly:
as §1

Assay [4] has as its target anti-H3K9me3 antibody ab8898. Put shortly:
as §1

Where [5] appears, read: peptide modifications: H3K115me2 H3K122me1, binder concentration: 1:2,000 dilution.
Setting [6] is: peptide modifications: H3K115me2 H3K122me1, binder concentration: 1:10,000 dilution.
[7] abbreviates: peptide modifications: H3K115me2, binder concentration: 1:2,000 dilution.
Setting [8] is: peptide modifications: H3K115me2, binder concentration: 1:10,000 dilution.
The mark [9] stands for this setting: peptide modifications: H3K115me1 H3R116me2s, binder concentration: 1:2,000 dilution.
The mark [10] stands for this setting: peptide modifications: H3K115me1 H3R116me2s, binder concentration: 1:10,000 dilution.
The mark [11] stands for this setting: peptide modifications: H3K115me1 H3R116me1, binder concentration: 1:2,000 dilution.
Setting [12] is: peptide modifications: H3K115me1 H3R116me1, binder concentration: 1:10,000 dilution.
The mark [13] stands for this setting: peptide modifications: H3K115me2 H3R116me1, binder concentration: 1:2,000 dilution.
The mark [14] stands for this setting: peptide modifications: H3K115me2 H3R116me1, binder concentration: 1:10,000 dilution.

Take IHAKRVTIMPKDI [H3 112-124 I H A Kme2 R V T I M P Kme D I]: the “peptide microarray binding signal” value in assay [1] (peptide modifications: H3K115me2 H3K122me1, binder concentration: 50 nM) is 0.00398 ± 8.3e-05; in assay [1] (peptide modifications: H3K115me2 H3K122me1, binder concentration: 500 nM), 0.00852 ± 0.00012; in assay [2] (peptide modifications: H3K115me2 H3K122me1, binder concentration: 10 nM), 0.0224 ± 0.00092; in assay [2] (peptide modifications: H3K115me2 H3K122me1, binder concentration: 100 nM) it was 0.0286 ± 0.0023; in assay [3] (setting [5]) it was 0.0024 ± 0.00012; in assay [3] (setting [6]), 0.002853 ± 2.4e-05. Besides, the “peptide microarray binding signal” value in assay [4] (setting [5]) stood at 0.0016 ± 2.9e-05; in assay [4] (setting [6]), 0.001441 ± 1.4e-05.

With IHAKRVTIMPKDI [H3 112-124 I H A Kme2 R V T I M P K D I], the “peptide microarray binding signal” value in assay [1] (peptide modifications: H3K115me2, binder concentration: 50 nM) was 0.0058 ± 7e-05; in assay [1] (peptide modifications: H3K115me2, binder concentration: 500 nM), 0.012 ± 0.0003; in assay [2] (peptide modifications: H3K115me2, binder concentration: 10 nM) it was 0.0144 ± 0.00078; in assay [2] (peptide modifications: H3K115me2, binder concentration: 100 nM) it was 0.0293 ± 0.0017; in assay [3] (setting [7]), 0.00506 ± 0.00089; in assay [3] (setting [8]), 0.00588 ± 0.00054. Besides, the results for the “peptide microarray binding signal” value in assay [4] (setting [7]) and in assay [4] (setting [8]) were 0.00495 ± 0.00045 and 0.00479 ± 0.00031, respectively.

For the molecule IHAKRVTIMPKDI [H3 112-124 I H A Kme Rme2s V T I M P K D I], the “peptide microarray binding signal” value in assay [1] (peptide modifications: H3K115me1 H3R116me2s, binder concentration: 50 nM) came out at 0.00257 ± 2.3e-05; in assay [1] (peptide modifications: H3K115me1 H3R116me2s, binder concentration: 500 nM) it was 0.00552 ± 0.00018; in assay [2] (peptide modifications: H3K115me1 H3R116me2s, binder concentration: 10 nM), 0.004 ± 0.00015; in assay [2] (peptide modifications: H3K115me1 H3R116me2s, binder concentration: 100 nM), 0.00716 ± 0.00083; in assay [3] (setting [9]) it was 0.000906 ± 2.8e-05; in assay [3] (setting [10]), 0.00137 ± 1.3e-05. In addition, the results for the “peptide microarray binding signal” value in assay [4] (setting [9]) and in assay [4] (setting [10]) were 0.00156 ± 0.00014 and 0.00127 ± 1.3e-05, respectively.

With IHAKRVTIMPKDI [H3 112-124 I H A Kme Rme V T I M P K D I], the “peptide microarray binding signal” value in assay [1] (peptide modifications: H3K115me1 H3R116me1, binder concentration: 50 nM) turned out to be 0.0108 ± 0.00023; in assay [1] (peptide modifications: H3K115me1 H3R116me1, binder concentration: 500 nM) it was 0.0356 ± 0.0019; in assay [2] (peptide modifications: H3K115me1 H3R116me1, binder concentration: 10 nM), 0.0466 ± 0.0022; in assay [2] (peptide modifications: H3K115me1 H3R116me1, binder concentration: 100 nM) it was 0.0304 ± 0.0046; in assay [3] (setting [11]), 0.00891 ± 0.0021; in assay [3] (setting [12]), 0.00593 ± 0.0011. The results for the “peptide microarray binding signal” value in assay [4] (setting [11]) and in assay [4] (setting [12]) were 0.00746 ± 0.0012 and 0.00646 ± 0.00037, respectively.

Take IHAKRVTIMPKDI [H3 112-124 I H A Kme2 Rme V T I M P K D I]: the “peptide microarray binding signal” value is 0.00978 ± 0.00067 in assay [1] (peptide modifications: H3K115me2 H3R116me1, binder concentration: 50 nM); 0.0323 ± 0.001 in assay [1] (peptide modifications: H3K115me2 H3R116me1, binder concentration: 500 nM); 0.0352 ± 0.017 in assay [2] (peptide modifications: H3K115me2 H3R116me1, binder concentration: 10 nM); 0.0291 ± 0.0025 in assay [2] (peptide modifications: H3K115me2 H3R116me1, binder concentration: 100 nM); 0.0244 ± 0.00081 in assay [3] (setting [13]); 0.0144 ± 0.0052 in assay [3] (setting [14]). Further, the “peptide microarray binding signal” value was determined as 0.00761 ± 0.0024 in assay [4] (setting [13]) and 0.0104 ± 0.00061 in assay [4] (setting [14]).
